HT1080-NT tox – kills 2HG-producing HT-1080-NT fibrosarcoma cells. HT-1080-NT fibrosarcoma viability, CellTiter-Glo ATP luminescence, 48 h. Potency, µM (highest dose often 46.1 µM), for the others: at the top dose activity, negative = less viability, most hits filed as cytotoxic. hit rate 1.6% among 360,000;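 note: NT is the 2HG producing partner of a matched IDH1 knockdown line; potency is the fitted concentration of half-maximal effect; 0% = DMSO-treated cells and -100% = media-only wells without cells; nearly all actives have a fitted effect of over 55% in size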
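Luminescent CellTiter-Glo readout after 48 hours of compound exposure at 37 degrees C defined viability of HT-1080-NT cells. Activity was normalized to DMSO wells and cell-free media wells; concentration-response curves were fitted and assigned curve classes.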
HT1080 IDH1KD tx – HT-1080 IDH1 knockdown cell toxicity (counter line) | hit rate 2% among 360,000 | Potency, µM (highest dose often 46.1 µM), for inactives: top-dose activity, negative = toxicity, hits mostly cytotoxic | AID 686971 | HT-1080 IDH1 knockdown viability, ATP luminescence, 48 h;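 note: potency is the fitted concentration of half-maximal effect; 0% = DMSO wells and -100% = cell-free medium wells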
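CellTiter-Glo luminescence after 48 h compound exposure at 37 degrees C of IDH1-knockdown HT-1080 cells in 5% FBS RPMI. %Activity scaled between DMSO wells and cell-free media wells, with curves fitted and assigned curve classes.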
IL1B secr inh – blocks inflammasome-driven IL-1 beta release; activity change, % at 57.5 µM; THP-1 LPS/ATP IL-1B secretion, AlphaLISA, 16 h; stronger effect = lower value; hit rate 4.7% among 360,000; AID 743279; in the data active = activity change below about -50%; inconclusive = mostly about -30% to -49%
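Secreted IL-1B measured by AlphaLISA bead assay after 16 h compound exposure of THP-1 cells; compounds (final up to 57.5 uM) added 1 h before LPS (250 ng/mL) and ATP (1.25 mM) stimulation; lower signal means less secretion.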
DT40 TDP1 no CPT – qHTS for Inhibitors of human tyrosyl-DNA phosphodiesterase 1 (TDP1): qHTS in cells in absence of CPT | DT40 Tdp1-/- hTDP1 cells, no CPT, ATP luminescence, 48 h | Potency, µM (doses to about 46.2 µM), without a hit: top-dose activity change, negative = growth inhibition, hits mostly inhibitors | hit rate 15% among 420,000; note: potency is the fitted concentration of half-maximal effect; nearly all actives have a fitted effect of over 55% in size
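Growth kinetics read by CellTiter-Glo luminescence after ≥48 hr at 37 °C. Cells: DT40 Tdp1-/- stably carrying human TDP1, 400 per well, compound exposure in the absence of CPT (DMSO vehicle).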
TDP1 cell CPT – DT40-hTDP1 cell growth loss with CPT; hit rate 12% among 420,000; chicken DT40 Tdp1-/-;hTDP1 cells + 20 nM CPT, ATP luminescence, 48 h; Potency, µM (top dose mostly 46.2 µM), without a hit: at the highest dose activity change, negative = growth inhibition, hits mostly inhibitors; AID 686979; note: potency is the fitted concentration of half-maximal effect; nearly all actives have a fitted effect of over 55% in size
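Chicken DT40 Tdp1-/- cells stably complemented with human TDP1 were seeded at 400 cells/well in medium containing 20 nM camptothecin, exposed to pin-transferred compounds, and grown at 37 °C for at least 48 hr. Viability was read as ATP luminescence.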
Numbers without * were called inactive. Shown are actives, neighbours in structure and some others; about 19% of the full set was active somewhere. Unless noted, calls come from the whole dose curve; as a rule, active = well fitted curve in the direction sought with a large enough effect; inconclusive = small, poorly fitted or top-dose-only effect, or another doubt; inactive = no such curve, though single readings can be large; an effect the other way counts as inactive or inconclusive. Unless noted, % is set by controls: 0 for no effect and ±100 for the full control effect.

How did COc1ccc(CC(=O)Nc2nc(OCC(F)(F)F)cnc2-c2ccc(Cl)cc2Cl)cc1 do in these assays?
HT1080-NT tox: inconclusive; HT1080 IDH1KD tx: inconclusive; IL1B secr inh: -2; DT40 TDP1 no CPT: inconclusive; TDP1 cell CPT: inconclusive

What do the screens show for `CCOC(=O)N1CCC(NC(=O)c2ccc3c(c2)N=C(CC)c2cc(C)ccc2S3)CC1`?
HT1080-NT tox: inconclusive; HT1080 IDH1KD tx: 5.8µM*; IL1B secr inh: 28; DT40 TDP1 no CPT: 18µM*; TDP1 cell CPT: 10µM*

What do the screens show for `O=C(Nc1ccc(Cl)c(S(=O)(=O)N2CCCCC2)c1)c1ccco1`?
HT1080-NT tox: 0%; HT1080 IDH1KD tx: -6%; IL1B secr inh: -15; DT40 TDP1 no CPT: inconclusive; TDP1 cell CPT: -25%

What do the screens show for `OC(CN(Cc1ccccc1)Cc1ccccc1)c1ccccc1` (stereo unspecified)?
HT1080-NT tox: -1%; HT1080 IDH1KD tx: inconclusive; IL1B secr inh: -9; DT40 TDP1 no CPT: 18µM*; TDP1 cell CPT: 16µM*

Results for CC(O)CSc1nc2c(c(=O)n(C)c(=O)n2C)n1CCCc1ccccc1 (stereo unspecified) ?
HT1080-NT tox: -4%; HT1080 IDH1KD tx: -7%; IL1B secr inh: 21; DT40 TDP1 no CPT: inconclusive; TDP1 cell CPT: inconclusive

Results for COc1ccc(C2COc3cc(O)ccc3C2)c(OC)c1O (stereo unspecified) ?
HT1080-NT tox: inconclusive; HT1080 IDH1KD tx: inconclusive; IL1B secr inh: -14; DT40 TDP1 no CPT: 16µM*; TDP1 cell CPT: 18µM*

How did NC(=O)CSc1nnc(CSc2ncccn2)n1-c1ccccc1 do in these assays?
HT1080-NT tox: 5%; HT1080 IDH1KD tx: 5%; IL1B secr inh: 24; DT40 TDP1 no CPT: -2%; TDP1 cell CPT: 9%

Results for COc1cc(C(=O)NCCOc2cc(C)cc(C)c2)cc(OC)c1OC ?
HT1080-NT tox: 12µM*; HT1080 IDH1KD tx: 7.3µM*; IL1B secr inh: 27; DT40 TDP1 no CPT: 2.9µM*; TDP1 cell CPT: 4.1µM*

How did CCOc1ncccc1C(=O)OC(C)C(=O)Nc1ccc(Cl)cn1 (stereo unspecified) do in these assays?
HT1080-NT tox: 4%; HT1080 IDH1KD tx: 0%; IL1B secr inh: 27; DT40 TDP1 no CPT: inconclusive; TDP1 cell CPT: -27%

How did C#CCOCCOCCOCCNc1nc(N2CCN(C(=O)[C@H](CCC(=O)O)n3cc([C@@H](N)[C@H](C)CC)nn3)CC2)nc(N2CCN(C(=O)[C@H](CCCCN)n3cc([C@@H](N)CC(N)=O)nn3)CC2)n1 do in these assays?
HT1080-NT tox: 4%; HT1080 IDH1KD tx: 9%; IL1B secr inh: 21; DT40 TDP1 no CPT: 5%; TDP1 cell CPT: -1%

What do the screens show for `O=C1CC(c2c(Cl)cccc2Cl)c2c(ccc3ccccc23)N1` (stereo unspecified)?
DT40 TDP1 no CPT: 26µM*; TDP1 cell CPT: inconclusive

How did Brc1ccc(-n2cc(-c3ccccc3)c3c(NN4CCOCC4)ncnc32)cc1 do in these assays?
HT1080-NT tox: 2%; HT1080 IDH1KD tx: -5%; IL1B secr inh: 6; DT40 TDP1 no CPT: inconclusive; TDP1 cell CPT: 18µM*

What do the screens show for `COc1cc2c(cc1OC)C(COc1ccc3c(C)cc(=O)oc3c1)N(C(=O)c1ccccc1F)CC2` (stereo unspecified)?
DT40 TDP1 no CPT: 21µM*; TDP1 cell CPT: inconclusive

What do the screens show for `O=[N+]([O-])c1cc2c(cc1C=Nc1ccccc1)OCO2`?
HT1080-NT tox: -2%; HT1080 IDH1KD tx: 0%; IL1B secr inh: -2; DT40 TDP1 no CPT: -29%; TDP1 cell CPT: inconclusive

Results for CN(C)c1ccc(CC(=O)N2CCCC(c3cc(C(=O)Nc4ccc5c(c4)OCO5)no3)C2)cc1 (stereo unspecified) ?
HT1080-NT tox: -18%; HT1080 IDH1KD tx: inconclusive; IL1B secr inh: -2; DT40 TDP1 no CPT: 13µM*; TDP1 cell CPT: 16µM*

How did COc1cc([N+](=O)[O-])c2nc(C=NNC(N)=S)ccc2c1 do in these assays?
HT1080-NT tox: -3%; HT1080 IDH1KD tx: -16%; IL1B secr inh: 0; DT40 TDP1 no CPT: inconclusive; TDP1 cell CPT: -4%

Results for CCCCC(CC)CN=C(N)NC(N)=NCCCCCCN=C(N)NC(N)=NCC(CC)CCCC (stereo unspecified) ?
HT1080-NT tox: 7.3µM*; HT1080 IDH1KD tx: 23µM*; IL1B secr inh: -104*; DT40 TDP1 no CPT: 9.2µM*; TDP1 cell CPT: 13µM*

Results for O=C(NCCC(=O)N1CCC2(CC1)NCCc1[nH]cnc12)c1cccc(Br)c1 ?
HT1080-NT tox: 15%; HT1080 IDH1KD tx: 2%; IL1B secr inh: -2; DT40 TDP1 no CPT: 10%; TDP1 cell CPT: 11%

How did Cc1[nH]c2ccc(C(=O)N3CCN(c4ccccn4)CC3)cc2c1C do in these assays?
HT1080-NT tox: 6%; HT1080 IDH1KD tx: 1%; IL1B secr inh: -10; DT40 TDP1 no CPT: -10%; TDP1 cell CPT: -29%

Results for COc1ccc(Cl)cc1NC(=O)CN1CCCCCC1 ?
HT1080-NT tox: -2%; HT1080 IDH1KD tx: -3%; IL1B secr inh: 0; DT40 TDP1 no CPT: -18%; TDP1 cell CPT: -5%

How did CCCCN(CCCC)CCNC(=O)c1cc(=O)[nH]c2ccc(S(=O)(=O)N3CCCCCC3)cc12 do in these assays?
DT40 TDP1 no CPT: 16µM*; TDP1 cell CPT: inconclusive

What do the screens show for `COCCN(C(=O)c1snc(C(N)=O)c1N)C(C(=O)NC1CCCCC1)c1ccc(F)cc1` (stereo unspecified)?
HT1080-NT tox: -19%; HT1080 IDH1KD tx: 2%; IL1B secr inh: 0; DT40 TDP1 no CPT: 10%; TDP1 cell CPT: -25%

What do the screens show for `O=C(COC(=O)COc1ccc(Cl)cc1)NC1CC1`?
HT1080-NT tox: 2%; HT1080 IDH1KD tx: 8%; IL1B secr inh: 19; DT40 TDP1 no CPT: -17%; TDP1 cell CPT: 7%

How did Cc1cc2cc(CN(Cc3nnnn3C3CCCCC3)CC3CCCO3)c(=O)[nH]c2cc1C (stereo unspecified) do in these assays?
HT1080-NT tox: 5%; HT1080 IDH1KD tx: 3%; IL1B secr inh: -66*; DT40 TDP1 no CPT: inconclusive; TDP1 cell CPT: inconclusive

How did CN1C(=O)c2ccc(NC(=O)c3cccc4ccccc34)cc2C1=O do in these assays?
HT1080-NT tox: 0%; HT1080 IDH1KD tx: -5%; IL1B secr inh: 29; DT40 TDP1 no CPT: -20%; TDP1 cell CPT: 4%

How did COc1ccc(-c2nnc(SCC(=O)NC3CCCc4ccccc43)n2N)cc1 (stereo unspecified) do in these assays?
HT1080-NT tox: 15%; HT1080 IDH1KD tx: 12%; IL1B secr inh: 13; DT40 TDP1 no CPT: 0%; TDP1 cell CPT: 1%

How did Cc1cc(O)cc(O)c1-c1onc(C(F)(F)F)c1-c1cscn1 do in these assays?
HT1080-NT tox: -13%; HT1080 IDH1KD tx: -17%; IL1B secr inh: -14; DT40 TDP1 no CPT: 10µM*; TDP1 cell CPT: 18µM*

What do the screens show for `CC(=O)c1cccc(NC(=O)C2(C)Cc3c(-c4cccc(C(N)=O)c4)ccnc3O2)c1` (stereo unspecified)?
HT1080-NT tox: inconclusive; HT1080 IDH1KD tx: inconclusive; IL1B secr inh: -23; DT40 TDP1 no CPT: inconclusive; TDP1 cell CPT: inconclusive
